Reference: PubChem BioAssay AID743279 (National Center for Advancing Translational Sciences (NCATS), 2014)
The campaign covered roughly 360,000 compounds. About 17,000 (4.7%) were called active. Not shown: some 5% with an inconclusive outcome. This is one part of a sample in which actives are shown more often than they occur. Cut-off read from the data, not from the text of the source: active = activity change below about -50%; inconclusive = mostly about -30% to -49%; inactive = weaker than that.

Assay: qHTS for Inhibitors of Inflammasome Signaling: IL-1-beta AlphaLISA Primary Screen
Conditions: THP-1 LPS/ATP IL-1B secretion, 16 h; at 57.5 µM, stronger effect = lower value
Outline: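 Secreted IL-1B measured by AlphaLISA bead assay after 16 h compound exposure of THP-1 cells; compounds (final up to 57.5 uM) added 1 h before LPS (250 ng/mL) and ATP (1.25 mM) stimulation; lower signal means less secretion.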
% is set by controls: 0 for no effect and ±100 for the full control effect.

Activity change, active:
CCOC(=O)/C=C/C(=O)OCC(=O)NC(c1ccccc1)c1ccccc1 -96.9%, COc1ccc(-n2cc(CNC3CCOCC3)c(-c3cccc(F)c3)n2)cc1 -66.6%, COc1ccc(-c2nnc(SC(=O)N3c4ccccc4Sc4ccccc43)o2)cc1 -101%, COc1ccc(-c2csc(NC3OC(=O)c4ccccc43)n2)cc1 (configuration not stated) -77.8%

Activity change, inactive:
Cc1ccc(NC(=O)[C@H](Cc2ccccc2)NC(=O)CC[C@H]2O[C@@H](n3ccc(=O)[nH]c3=O)[C@H](O)[C@@H]2O)cc1C 6.2%, COC(=O)C[C@H]1C=C[C@H](NC(=O)c2ccc(F)cc2)[C@@H](CO)O1 -9.5%, CC1(C(=O)Nc2cccnc2)Cc2c(-c3ccccc3)ccnc2O1 (configuration not stated) -18%, O=C(c1ccc(N2CCOCC2)c([N+](=O)[O-])c1)N1CCN(S(=O)(=O)c2cccs2)CC1 -0.922%, CC(=O)Nc1ccc(C=Cc2ccc([N+](=O)[O-])cc2)cc1 -18.6%, COc1cccc(C(=O)OCC(=O)c2[nH]c(C)c(C(C)=O)c2C)c1 12.1%, CCC(C)C(CO)NC(=O)/C=C/[C@H]1O[C@@H](n2cnc3c(NC(=O)c4ccccc4)ncnc32)[C@H](O)[C@@H]1O (some centres not stated) -22%, O=C1NC(Cc2ccccc2)c2nc3ccc(Br)cc3c(=O)n2-c2cc3ccccc3cc21 (configuration not stated) -12%, CCCC(C)n1[nH]c(=O)c2c(C)cc(C)nc21 (configuration not stated) -13.2%, Cc1ccc(N2C(=O)CC(N3CCSCC3)C2=O)c(C)c1 (configuration not stated) 9.43%, COCc1c(N)c(C)nc(Cl)c1C#N 0%, CCCCC(=O)N(C)c1c(CC)nc2c(OCc3ccc(S(C)(=O)=O)cc3)cccn12 28.1%, CCOC(=O)c1oc2ccccc2c1NC(=O)c1cccs1 -2.68%, COCCN1CCN(C(=O)c2cc(COc3ccc(F)cc3Cl)on2)CC1 22.2%, Cc1cn([C@H]2C[C@H](O)[C@@H](/C=C/C(=O)NCCCc3ccccc3)O2)c(=O)[nH]c1=O -16.4%, O=C(Nc1ccc(OCCO)cc1)c1csc([C@H]2C[C@H](O)[C@@H](CO)O2)n1 4.57%, CCOn1c(=O)c(=O)n(O)c2ccccc21 33.6%, O=C(Nc1ccc(S(=O)(=O)N2CCCCCC2)cc1)c1c(F)cccc1F -9.91%
